CF NFkB inh: blocks PAF-induced NF-kB reporter in cystic fibrosis cells; KKLEB NF-kB-GFP reporter, GFP fluorescence overnight; inhibition, % at 5 µM; 360,000 compounds, 0.86% hits; AID 588850;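 active = at least 50% inhibition at 5 µM, scaled per plate between neutral and stimulator controls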;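 note: PAF is a Pseudomonas aeruginosa culture filtrate used as stimulus; plate controls were PAF-stimulated DMSO wells for no effect and unstimulated DMSO wells for full effect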
Peg3 prom inh: Peg3 promoter activity inhibition; inhibition, % at 20 µM; HeLa PEG-Prom luciferase reporter, luminescence, overnight; 360,000 compounds, 1.7% hits;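 active = inhibition of at least 50% at 20 µM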
Shn3 3UTR inh: reduces Shn3 3'UTR luciferase signal in osteoblasts; Clone20 osteoblast Shn3 3'UTR firefly luciferase, 24 h; inhibition, % at 12.5 µM; 360,000 compounds, 0.52% hits; AID 588674;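 active = mean inhibition of at least 75% with every replicate also reaching 75%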;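 note: 0% = median of neutral control wells and 100% = pilot-screen positive control compound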
HIF-2a block: inhibitors of HIF-2a; 786-0 RCC cells HIF-2a reporter, luciferase luminescence, overnight; inhibition, % at 18.8 µM; 360,000 compounds, 0.72% hits; AID 624352;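 active = inhibition of the luminescence signal of 40% or more relative to plate controls, in a single-dose primary screen at 18.75 µM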
KKLEB tox: counter-screen for CF NF-kB inhibitors: cytotoxicity; activity change (cytotoxicity), % at 5 µM; KKLEB CF airway cells viability, ATPlite luminescence, overnight; hits give low values; cells stimulated with P. aeruginosa culture filtrate; 360,000 compounds, 0.36% hits;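 active = corrected activity change at or below -50% at 5 µM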
CF NFkB inh conf: confirmation of cystic fibrosis induced NF-kB inhibitors; 1,300 compounds, 64% hits; KKLEB CF airway cells, PAF-induced NF-kB-GFP fluorescence, overnight; inhibition, % at 5 µM; shares compounds with CF NFkB inh; in the data active = inhibition above about 40%;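 note: stimulus PAF is a Pseudomonas aeruginosa filtrate and not platelet activating factor; plate controls were DMSO wells with stimulus for no effect and unstimulated DMSO wells for full effect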
Numbers without * were called inactive; ! = a repeat was not active. A selection: hits, their analogues and other compounds. The true share with any hit is near 2.6%.

Screening CCOc1ccc(C(=O)OCCN(CC)CC)cc1 returned CF NFkB inh -13, Peg3 prom inh 6, Shn3 3UTR inh -20, HIF-2a block 17 and KKLEB tox -2.
Screening CC(=O)Oc1ccc(OC(C)=O)c(SCCCCCCl)c1 returned CF NFkB inh 58*, Peg3 prom inh 14, Shn3 3UTR inh 95*, HIF-2a block -4, KKLEB tox -10 and CF NFkB inh conf 10.
c1ccc(CNc2ncnc3ccccc23)cc1 was read as CF NFkB inh 50*!, Peg3 prom inh 7, Shn3 3UTR inh 84, HIF-2a block 4, KKLEB tox -12 and CF NFkB inh conf 41*.
`CC(=O)Nc1nonc1-c1nc2ccccc2n1CC1CC1` gave CF NFkB inh 60*, Peg3 prom inh 21, Shn3 3UTR inh 11, HIF-2a block -8, KKLEB tox -22 and CF NFkB inh conf 45*.
Screening Cc1onc(-c2ccccc2)c1C(=O)N1CCCSC1=Nc1ccccc1 returned CF NFkB inh 56*!, Peg3 prom inh 5, Shn3 3UTR inh -17, HIF-2a block 10, KKLEB tox 2 and CF NFkB inh conf -17.
O=C(Nc1ccc(Br)c2ccccc12)c1ccc2ccccc2c1O was read as CF NFkB inh 54*, Peg3 prom inh -13, Shn3 3UTR inh 54, HIF-2a block -142, KKLEB tox -46 and CF NFkB inh conf 73*.
`CC1C(=O)N(Cc2cn(Cc3ccco3)nn2)CCS(=O)(=O)N1Cc1ccc(-c2ccccc2C(F)(F)F)cc1` (stereo unspecified) gave CF NFkB inh 66*, Peg3 prom inh 18, Shn3 3UTR inh 11, HIF-2a block -16, KKLEB tox -23 and CF NFkB inh conf 52*.
Screening CCOC(=O)c1ccccc1NC(=O)COC(=O)CCNS(=O)(=O)c1cccs1 returned CF NFkB inh 11, Peg3 prom inh -2, Shn3 3UTR inh -9, HIF-2a block 2 and KKLEB tox 2.
For Oc1ccc(Br)cc1-c1nc2cnccn2c1NC1CCCC1 the results were CF NFkB inh 80*, Peg3 prom inh 12, Shn3 3UTR inh 32, HIF-2a block 21, KKLEB tox -26 and CF NFkB inh conf 90*.
For O=C1C(=Cc2cccs2)C(=O)c2ccccc21 the results were CF NFkB inh -2, Peg3 prom inh -15, Shn3 3UTR inh -7, HIF-2a block 16 and KKLEB tox 1.
Screening COc1ccc(OC)c(N(CCN2C(=O)c3ccccc3C2=O)C(=O)CCl)c1 returned CF NFkB inh 62*, Peg3 prom inh 22, Shn3 3UTR inh 31, HIF-2a block 8, KKLEB tox -42 and CF NFkB inh conf 99*.
`CC(C)C[C@H]1CNC(=S)N1C[C@H]1CCCN1C[C@H](Cc1ccc(O)cc1)N1C[C@H](CC(C)C)N(CCc2ccccc2)C1=S` gave CF NFkB inh 56*, Peg3 prom inh 8, Shn3 3UTR inh 6, HIF-2a block -18, KKLEB tox -16 and CF NFkB inh conf 22.
Screening CCOC(=O)/C(C)=N/NC(=O)c1ccc([N+](=O)[O-])cc1 returned CF NFkB inh 1, Peg3 prom inh 4, Shn3 3UTR inh -17, HIF-2a block 16 and KKLEB tox 8.
Screening Cc1cc(Br)ccc1SCC(=O)OC/C(O)=C(\C#N)c1nc2ccccc2[nH]1 returned CF NFkB inh 4, Peg3 prom inh 37, Shn3 3UTR inh -22, HIF-2a block 0 and KKLEB tox -4.
For Cc1cc(-c2ccccc2)nc(N/N=C/c2ccc(O)cc2)n1 the results were CF NFkB inh -24, Peg3 prom inh -210, Shn3 3UTR inh -43, HIF-2a block -222 and KKLEB tox -10.
`O=C1NC[C@H](c2ccccc2)N(CCc2cccc3ccccc23)C1=O` gave CF NFkB inh -3, Peg3 prom inh 1, Shn3 3UTR inh 6, HIF-2a block 8 and KKLEB tox -1.
Screening C[C@H]1CN([C@@H](C)CO)C(=O)CCCn2nncc2CO[C@H]1CN(C)C(=O)c1ccc(N2CCN(C)CC2)cc1 returned CF NFkB inh 14, Peg3 prom inh -11, Shn3 3UTR inh -5, HIF-2a block 8 and KKLEB tox -4.
N#CC(C#N)=C1SC(=Nc2ccccc2)C(=Nc2ccccc2)N1c1ccccc1 was read as CF NFkB inh 67*, Peg3 prom inh 89*, Shn3 3UTR inh 37, HIF-2a block -66, KKLEB tox -42 and CF NFkB inh conf 79*.
For C[C@H]1Cn2cnc(C(=O)Nc3cccc(Cl)c3)c2C(=O)N1 the results were CF NFkB inh 62*, Peg3 prom inh 39, Shn3 3UTR inh 11, HIF-2a block -6, KKLEB tox 14 and CF NFkB inh conf 91*.
Screening O=C(CSc1nc2ccccc2s1)N1CCCCC1 returned CF NFkB inh -5, Peg3 prom inh -243, Shn3 3UTR inh -82, HIF-2a block -290 and KKLEB tox 18.
For O=C(Nc1nc(-c2ccc3c(c2)OCCO3)cs1)C1CCCC1 the results were CF NFkB inh 0, Peg3 prom inh -304, Shn3 3UTR inh -126, HIF-2a block -350 and KKLEB tox 16.
For Cc1ccc(S(=O)(=O)Oc2ccc(/C=N/NC(=O)c3nn(C)cc3[N+](=O)[O-])cc2)cc1 the results were CF NFkB inh 51*, Peg3 prom inh -50, Shn3 3UTR inh 5, HIF-2a block 1, KKLEB tox -34 and CF NFkB inh conf -57.
`Cc1ccc2c(c1)c1c(n2CC(O)Cn2ccnc2C)C(=O)CCC1` (stereo unspecified) gave CF NFkB inh -6, Peg3 prom inh 10, Shn3 3UTR inh 7, HIF-2a block -6 and KKLEB tox -16.
CCCCCCc1cc2cc(C(=O)OCC)c(=O)oc2cc1O was read as CF NFkB inh 53*, Peg3 prom inh 27, Shn3 3UTR inh 25, HIF-2a block -45, KKLEB tox -32 and CF NFkB inh conf 78*.
COc1ccccc1CSc1nc2c(c(=O)n(C)c(=O)n2C)n1C was read as CF NFkB inh 12, Peg3 prom inh 2, Shn3 3UTR inh 2, HIF-2a block 1 and KKLEB tox -11.
Screening Cc1ccc(C(=O)Nc2cccc(C(F)(F)F)c2)cc1NC(=O)c1ccno1 returned CF NFkB inh 60*, Peg3 prom inh 27, Shn3 3UTR inh 4, HIF-2a block -15, KKLEB tox -4 and CF NFkB inh conf 71*.
